The text below walks through data of the OligoGym collection.
Further: reference of the scale not given here.

For the first experiment, the target named is GATA4. As to the kind of experiment: pooled miR-30 sensor sort-seq; sequence = guide strand. Conditions: shRNA.
Regarding TTGATGCCGTTCATCTTGTGGT, the sensor-assay potency score (higher = more potent) was -0.805.
Still for that read-out and setting: to TTCGTGTTGCAGAATCTCTGGC belongs 0.947.
Still for that read-out and setting: for GAAGTCGTCAAACATATCGAGA the value was -1.84; for AACGTCTGGGACACGGAGCTGC, 0.00321; for TTAGCAGTCGTCTTCTTTCCAG, -0.572.
Same read-out and setting: for TTTATTTTGAGAGATGTTGGAA the value was 0.35.
Turning to TTCCGCATTGCAAGAGGCCTGG, the sensor-assay potency score (higher = more potent) was -0.334.
Same read-out and setting: for TTGATGGGACGCATCTCCTCGC the value was -0.611; for TTGGGCTTCCGTTTTCTGGTTT, -0.283.
On the same count and under the same terms, to TGACGGGAGACGCATAGCCTTG belongs -1.75.

A further experiment concerns the target GCKR. Described as above. The note with it: shRNA.
Consider TGTCGGAATGTTGAACTCCAGT, for which the sensor-assay potency score (higher = more potent) was -1.08.
As for TTCTTCTCCAGACTGGTGCTGA, the sensor-assay potency score (higher = more potent) is -0.0469.
Still for that read-out and setting: for TAGCAGTCGAACAATGTTCTCA the value was -0.15; for TTTGTCTAGATCCTGGGTCAGT, -0.835.
Still for that read-out and setting: for TATCATCTGACAGTGGCTGGGG the value was 0.728; for TTTGGTGCTTAGCTCACGCTGG, -0.0787; for TTCGCTGTAGAGTCTCTGGTAT, 0.0176.
Still for that read-out and setting: to TTCCTTCTCATGTGCAACCTGG belongs -0.464.
TAGCTCACGCTGGAACTTCTGG yielded a sensor-assay potency score (higher = more potent) of -0.719.
On the same count and under the same terms, for TAGGTCGAGAGCAAGAACTCTC the value was -0.283; for ATCTGCTTTGTCTAGATCCTGG, -0.482.
Same read-out and setting: for TTCTGGTTAAACATGTCACTGT the value was 0.368.
